Assay results reported in PubChem BioAssay (NCI).
The panel holds about 79,000 compounds, 15% with a hit somewhere; the sample as a whole holds those more often. A number with no mark means an inactive call. Calls of active or inactive are those of the source. Cut-off read from the data, not from the text of the source: active = growth inhibition above about 70%; inactive = the rest.

Assays:
[1] = NCI Yeast Anticancer Drug Screen. Data for the rad50 strain (AID 155);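 note: 0% = growth of vehicle-only cultures of the same strain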; details: S. cerevisiae rad50 strain growth inhibition, hits give high values; at 50.0 µM unless noted
Outline: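 Inhibition values express reduced yeast growth in compound-treated cultures relative to vehicle-treated controls.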

[2] = NCI Yeast Anticancer Drug Screen. Data for the mec2-1 strain (AID 157); details: S. cerevisiae mec2-1 strain, hits give high values; at 50.0 µM unless noted
Outline: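 Compounds were applied to mec2-1 yeast cells. Their growth was then compared with that of vehicle-treated cultures to give growth inhibition.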

[3] = NCI Yeast Anticancer Drug Screen. Data for the sgs1 mgt1 strain (AID 161);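 note: 0% = growth of cultures given vehicle only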; details: S. cerevisiae sgs1 mgt1 strain, hits give high values; at 50.0 µM unless noted
Outline: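 Percent growth inhibition was derived by comparing compound-exposed mutant yeast with vehicle-exposed cultures. The strain carries alterations in DNA damage repair.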

[4] = NCI Yeast Anticancer Drug Screen. Data for the cln2 rad14 strain (AID 165);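 note: 0% = growth equal to vehicle treated cultures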; details: S. cerevisiae cln2 rad14 strain, hits give high values; at 50.0 µM unless noted
Outline: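 Strain: cln2 rad14 yeast, altered in cell cycle control and DNA damage repair. Read-out: growth inhibition vs vehicle.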

[5] = NCI Yeast Anticancer Drug Screen. Data for the bub3 strain (AID 167); details: S. cerevisiae bub3 mutant strain, hits give high values; at 50.0 µM unless noted
Outline: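 Steps: expose the mutant yeast strain to compound; grow alongside vehicle-treated cultures; measure growth; express inhibition against the vehicle cultures.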

[6] = NCI Yeast Anticancer Drug Screen. Data for the mlh1 rad18 strain (AID 175); details: S. cerevisiae mlh1 rad18 strain growth inhibition, hits give high values; at 50.0 µM unless noted
Outline: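 A repair-deficient yeast strain is exposed to test compound, and growth is scored relative to vehicle-treated controls.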

| Structure (SMILES) | growth inhibition [1] [%] | growth inhibition [2] [%] | growth inhibition [3] [%] | growth inhibition [4] [%] | growth inhibition [5] [%] | growth inhibition [6] |
| --- | --- | --- | --- | --- | --- | --- |
| CCn1nc(C)c2c1C(=O)NC(C)C(=O)N2 (stereo unspecified) | -22.6 | -33 | -13.5 | 16.4 | -22.9 | -22.4% |
| Cc1cccc(-c2cc3ccccc3c(Cl)n2)n1 | -4 | -23.1 | 10.8 | -0.6 | 7.6 | 7.7% |
| Nc1nnc2nc(C(C(=O)c3ccc(F)cc3)c3nc4nnc(N)n4[nH]c3=O)c(=O)[nH]n12 | 15.1 | 4.15 | -10.2 | 8.45 | 0.2 | 18.8% |
| CC1=CCC(CC2CO2)C1(C)C (stereo unspecified) | -27.6 | -48.4 | -17.2 | -9.95 | -35.2 | -31.1% |
| CCN(CC)OC(=O)/C=C/c1ccccc1 | 2.05 | 5.5 | -10.3 | 20.2 | -3.3 | -4.45% |
| CC1(C)CNC[C@]2(C)OCCCO[C@@]3(C)CNCC(C)(C)NC(=O)[C@](C)(CNCC(C)(C)NC3=O)OCCCO[C@](C)(CNCC(C)(C)NC2=O)C(=O)N1 | -33.2 | -22.2 | -32.1 | 0.5 | -17.1 | -46.2% |
| CC(CCC#CC(=O)O)OC1CCCCO1 (stereo unspecified) | -14.9 | -33 | -2.05 | 2.95 | -15.1 | -14.2% |
| CCSc1nnc(Sc2c3ccccc3nc3ccccc23)s1 | 26.9 | 3.15 | -13.1 | 11.4 | 16.8 | 76% (active) |
| S=C(Nc1ccc2c(c1)oc1ccccc12)c1cccs1 | 35.1 | 16.6 | -36.2 | -7.25 | -9.6 | -4.6% |
| C=C=C(C)[Si](C)(C)C | -14.8 | 3.85 | -29.9 | -3.25 | -51.5 | -45.9% |
| COc1cc(N(Cc2ccc3nc(OC)c(OC)nc3c2)Cc2ccc3nc(OC)c(OC)nc3c2)cc(OC)c1OC | -29.8 | -23.6 | -19.4 | -6.4 | -20.4 | -14.6% |
| C=C1CC(CCCC2CC(=C)C(=O)O2)OC1=O (stereo unspecified) | 5.8 | 12.9 | -4.1 | -50.7 | -11.2 | 6.15% |
| CC1(c2nc3ccccc3[nH]2)CCC(C(N)=O)C(C)(C)O1 (stereo unspecified) | 1.5 | -13.2 | -19.8 | -2.55 | -16.9 | -10.6% |
| COc1ccc(Cl)cc1NC(=O)Oc1ccc(NC(C)=O)cc1 | 3.2 | -0.6 | -1.15 | -1.3 | 11 | 4.25% |
| N#CCN1CCCCCC1 | -14.8 | -20.5 | -16.6 | 4.2 | -13.6 | 9.8% |
| N.N.N.N.O=C([O-])O.O=C([O-])[O-].[Co+3] | 2.15 | 3.4 | 12.1 | 26.9 | 24.2 | 8.95% |
| [N-]=[N+]=Nc1ccc2nc(N)nc(N)c2c1 | -4.25 | 5.7 | 2.85 | -33.9 | -7.45 | -5.2% |
| COc1ccc(OC)c2[nH]c(Sc3c([N+](=O)[O-])ncn3C)nc12 | -5.95 | -13.9 | -15.4 | 8.55 | -15.2 | -7.7% |
| CCOC(=O)C(c1ccc2c(c1)OCO2)C1(NC(=O)c2ccccc2)C(=O)C(C(=O)OC)C(=O)C1C(=O)OC (stereo unspecified) | 16.5 | 6.15 | -6.7 | 10 | 1.4 | 10.9% |
| CC(C)C(C(N)=O)(C(=O)O)C(C)C | -4.25 | 4.05 | 4.6 | 5.2 | -5.5 | 6.85% |
| CCOC(=O)C(=CNC(=S)Nc1c(CC)cccc1CC)C(=O)OCC | -26.2 | -38.4 | -2.9 | 4.65 | -5.15 | -59.9% |

| Structure (SMILES) | growth inhibition [1] [%] | growth inhibition [2] [%] | growth inhibition [3] [%] | growth inhibition [4] [%] | growth inhibition [5] [%] | growth inhibition [6] |
| --- | --- | --- | --- | --- | --- | --- |
| CCCSc1nn2cc(NC(=O)OC)nc2s1 | -13.5 | -8.7 | -3.75 | -24.5 | 7.05 | -6.5% |
| NC(=S)N/N=C1\CCCc2ccccc21 | 60.8 | 21.2 | 42.3 | 41.9 | 7.15 | 52.8% |
| COC(=O)c1[nH]c(=O)c2ccc([N+](=O)[O-])cc2c1O | -15.7 | 0.15 | -14.9 | 16.1 | -6.05 | -0.4% |
| c1ccc(CN2CCOC2)cc1 | 15.6 | 5.85 | -13.1 | 11 | -2.2 | -35.6% |
| COC(=O)[C@H](Cc1c[nH]c2ccccc12)NC(=O)OCC1OC(n2cc(C)c(=O)[nH]c2=O)CC1N=[N+]=[N-] (stereo partly specified) | -0.35 | -20.4 | -3.5 | 9.3 | -13.6 | -79.5% |
| O=c1c2ccccc2oc2c(Cl)cc(Cl)cc12 | -0.95 | -0.05 | 9.35 | -10.3 | -6.5 | 0.8% |
| Cc1ccc(C(N)=O)cc1N=NN(C)C | -25.8 | -39.4 | -56.9 | 1.55 | -16.6 | -24.4% |
| CCCCCCCCCc1cc(=O)c2c(O)cccc2o1 | -25.8 | -30.6 | -11 | -20.1 | 18.6 | -22.4% |
| O=C(C[n+]1cc(Br)cc2ccccc21)c1ccc(F)cc1 | 24.8 | 19.9 | 37.3 | 39.4 | 4.7 | 30.2% |
| CC(=O)OC1CC2CC1C1OC21 (stereo unspecified) | -2.25 | -15.3 | -22.1 | -1.8 | -11.7 | -6.65% |
| O=C1CC(c2ccccc2)N1c1ccccc1 (stereo unspecified) | -17.9 | -34 | -11.3 | -20.6 | -10.9 | -22.8% |
| CC(C)C1Oc2ccc(Br)cc2C1O (stereo unspecified) | 11.2 | 8.15 | 2.25 | -13.1 | 18.7 | 5.6% |
| CCSc1nc2n(c(=S)n1)CCN2C | 15.4 | -3.5 | 13.8 | 6.5 | 22.6 | 18.2% |
| c1ccc(-c2cn(-c3ccccc3)nn2)cc1 | -1 | -4.5 | -13.7 | -22.9 | -28.8 | 0.6% |
| COc1cc(C)cc(C(=O)O)c1 | -1.85 | -3.5 | 7.3 | -52.4 | -10 | -2.7% |
| COC(=O)c1ccc(Oc2nc3ccc(C(F)(F)F)cc3nc2-c2ccccc2)cc1 | -11.9 | -31.9 | 14.3 | -34.1 | -23.8 | -19.1% |
| Cc1noc(NC(=O)Nc2ccccc2F)c1C#N | -24.3 | -10.4 | -33.1 | 26.9 | -15.9 | -2.25% |
| NC1CC(c2ccccc2)NC(c2ccccc2)C1 (stereo unspecified) | 10.7 | -2.9 | -4.8 | -8.5 | -14.8 | 16.2% |
| CCC(CC)C(O)C(C)C(C)O (stereo unspecified) | 1.3 | -8.8 | -10.6 | 4.8 | -11.2 | -4.75% |
| CC1(C)COC1(c1ccccc1)c1cccnc1 (stereo unspecified) | -45.1 | -11.4 | -14.1 | -39.2 | 8.15 | -16.8% |
